Source: PubChem BioAssay (National Center for Advancing Translational Sciences (NCATS))
Most compounds without a hit are left out; they make up all but 15% or so of the library.
Sm TGR inh: qHTS Assay for the Inhibitors of Schistosoma Mansoni Peroxiredoxins. purified TGR, DTNB reduction, TNB absorbance 405 nm. actives 3% (n = 360,000). Potency, µM (series often up to 114 µM), for inactives: at the highest dose activity change, negative = inhibition, most hits filed as inhibitors. Schistosoma mansoni thioredoxin glutathione reductase (TGR), Q962Y6; note: potency is the fitted concentration of half-maximal effect; % is set by controls: 0 for no effect and ±100 for the full control effect; nearly all actives have a fitted effect of over 60% in size
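Kinetic colorimetric format: TGR-catalysed, NADPH-driven DTNB reduction monitored via TNB absorbance. Enzyme dispensed at 20 nM; compound exposure 15 min at room temperature before reaction start.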
SARS PLP yeast: qHTS of Yeast-based Assay for SARS-CoV PLP; S. cerevisiae expressing SARS-CoV PLpro, growth rescue; Potency, µM (series often up to 32.9 µM), for inactives: at the highest dose activity, positive = growth rescue, actives largely listed as activators; AID 485353, 2010; actives 0.19% (n = 330,000); calls by dose curve; note: potency is the fitted concentration of half-maximal effect; 0% is about no effect; nearly all actives have a fitted effect of over 55% in size
Pf growth 96h: Primary qHTS for delayed death inhibitors of the malarial parasite plastid, 96 hour incubation; Potency, µM (doses to about 28.7 µM), without a hit: top-dose activity change, negative = inhibition, usual class: inhibitors; P. falciparum luciferase reporter growth, 96 h; AID 504834, 2011; actives 6.9% (n = 320,000); note: potency is the fitted concentration of half-maximal effect; % is set by controls: 0 for no effect and ±100 for the full control effect
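Cell-based qHTS: luciferase-tagged P. falciparum in erythrocytes (2% hematocrit, 0.05% parasitemia final) incubated with compounds for 96 hours, 37 C, 5% CO2; luciferase detection reagent then added and luminescence measured.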
HCV inhibitor: qHTS Assay for Inhibitors of Hepatitis C Virus (HCV); Potency, µM (highest dose often 41.8 µM), without a hit: at the highest dose activity change, negative = inhibition, usual class: inhibitors; Huh7.5.1 HCVcc-Cre infection, luciferase reporter, 44 h; actives 3.4% (n = 340,000); note: potency is the fitted concentration of half-maximal effect; % is set by controls: 0 for no effect and ±100 for the full control effect
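Luciferase read-out (15 sec integration) after a 15 min room-temperature substrate step quantifies HCVcc-Cre infection. Cells, 1,000 per well, had compound added 4 h post-plating, then virus at ~0.5 moi, and were cultured 44 h.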
HCMV inh: qHTS Assay for inhibitors of the human cytomegalovirus (HCMV) | HFF cells, HCMV-luciferase reporter, 72 h; stronger effect = lower value | activity change, negative = inhibition, % at 57.5 µM | actives 4.5% (n = 410,000) | AID 1259415, 2018; in the data active = activity change below about -60%; inconclusive = no clear call, values can overlap the other calls; inactive = above about -39%; note: % is set by controls: 0 for no effect and ±100 for the full control effect
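HFF cells seeded 16 h at 37C, treated with compounds, infected with luciferase-reporter HCMV at MOI 1 PFU/cell; luciferase read at 72 h post infection, normalized to buffer-only and Salinomycin controls.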
Pf growth 48h: Primary qHTS for delayed death inhibitors of the malarial parasite plastid, 48 hour incubation; P. falciparum luciferase growth in erythrocytes, 48 h; actives 5.9% (n = 310,000); AID 504832, 2011; Potency, µM (highest dose often 28.7 µM), for the others: top-dose activity change, negative = inhibition, usual class: inhibitors; note: potency is the fitted concentration of half-maximal effect; % is set by controls: 0 for no effect and ±100 for the full control effect
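Cell-based growth assay: transgenic P. falciparum expressing firefly luciferase, cultured in red cells within RPMI 1640 containing 0.5% w/v Albumax, 24 mM bicarbonate and gentamycin. A drop in luciferase activity indicates inhibition.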
* = called active by the depositor; ? = inconclusive; / = no result shown; ! = not active in a repeat; [ ] = dose if it differs, or a comment. Unless noted, calls come from the whole dose curve; as a rule, active = well fitted curve in the direction sought with a large enough effect; inconclusive = small, poorly fitted or top-dose-only effect, or another doubt; inactive = no such curve, though single readings can be large; an effect the other way counts as inactive or inconclusive.

SMILES	Sm TGR inh	SARS PLP yeast	Pf growth 96h	HCV inhibitor	HCMV inh	Pf growth 48h
CCOc1ccc2oc(C(=O)NCc3ccccc3CN3CCCC3)c(C)c2c1	2%	2%	9.3µM*	16µM*	-9	9.3µM*
COc1ccc(C(=O)N2CCN(c3c(C)cccc3C)CC2)cc1OC	-18%	1%	?	-20%	9	/
CC(C)CNC(=O)c1c(N)n(Cc2ccco2)c2nc3ccccc3nc12	32µM*	-9%	/	?	16	?
Cc1oc2c(C)c3oc(=O)c(CCC(=O)N4C[C@H]5C[C@@H](C4)c4cccc(=O)n4C5)c(C)c3cc2c1C	1%	6%	12µM*	-56%	-34	?
COc1ccc(-n2c(SCC#N)nnc2-c2ccc(NS(=O)(=O)c3ccc(C)cc3)cc2)cc1	-23%[11.4 µM]	5%	14%	?	/	/
NC(=O)CSc1ncc(-c2ccc([N+](=O)[O-])cc2)[nH]1	4%	-3%	13%	-7%	-34	35%
CN(C)CCNC(=O)C(=O)NCC1CCCN1S(=O)(=O)c1cccs1 (stereo unspecified)	-22%	0%	29%	-1%	-35	13%
CC(C)=CCCC(C)CN1CCC(N2CCC(C(=O)N3CCOCC3)CC2)CC1 (stereo unspecified)	-1%	0%	27%	0.89µM*	-9	?
C=CCN(c1ccccc1)S(=O)(=O)c1cccc(C(=O)Nc2ccc(N3CCOCC3)cc2)c1	3%	0%	?	7.1µM*	?	2%
CCN(CC(=O)Nc1c(Cl)cccc1Cl)C(=O)C1CCN(c2ncnc3sc(C)c(C)c23)CC1	4%	-8%	-24%	13%	-28	?
COc1ccc2[nH]c3c(c2c1)CCN1C(=O)C(CC(=O)NCc2cccc(C(F)(F)F)c2)C[C@H](C(=O)N2CCCCC2)[C@@]31C (stereo partly specified)	/	15%	/	11µM*	-10	/
CCOC(=O)c1ccc(NC(=O)c2c(N3CCCC3=O)c3cc(OC)ccc3n2C)cc1	1%	/	/	/	2	/
O=[N+]([O-])c1ccc(NN=C(Oc2ccccc2)c2ccc([N+](=O)[O-])cc2)cc1	/	/	/	/	-70*	/
[2H]c1c([2H])c([2H])c(-c2nc(N3CCCCCC3)sc2C(=O)c2ccccc2)c([2H])c1[2H]	15%	-15%	4.1µM*	?	?	?
O=[N+]([O-])c1nn(-c2ccc3c(c2)OCCO3)n(O)c1=Nc1ccccc1	-6%	-50%	-8%	?	-95*	?
CCOC(=O)N1CCN(Cc2cc(=O)oc3cc4c(cc23)CCC4)CC1	?	-11%	4.7µM*	-19%	5	?
COc1ccccc1-c1c(-c2ccc(OCC(=O)NN)cc2O)n[nH]c1C(F)(F)F	-4%	0%	7.4µM*	?	-32	8.3µM*
Cc1cc(C)cc(OCC(=O)Nc2ccc(CN3CCCCC3)cc2)c1	/	2%	?	-18%	-28	12µM*
CCOc1cccc(NC(=O)C2CC(=O)N(C)C(=Nc3ccccc3)S2)c1 (stereo unspecified)	-3%	1%	3.7µM*	-5%	2	?
O=C(Nc1ccc2oc(-c3cccnc3)nc2c1)c1ccc(-c2ccccc2)o1	35µM*	/	/	/	-73*	/
O=C(CN1CCN(S(=O)(=O)c2ccc(C(F)(F)F)cc2)CC1)N1CCNC1=O	1%	-1%	?	6%	18	-17%
CC1(C)CC2CC(C)(CN2C(=O)CN2C(=O)c3ccccc3C2=O)C1 (stereo unspecified)	-1%	-1%	/	16%	-25	8%
Cc1ccc(-n2sc3ccccc3c2=O)cc1	?	-86%	-19%	?	-32	4.1µM*
O=C(NCc1ccccc1)C(=O)NCC(c1ccco1)S(=O)(=O)c1ccccc1 (stereo unspecified)	?	/	/	/	31	/
O=C(O)CC1S/C(=N/N=C/C2CC=CCC2)NC1=O (stereo unspecified)	71%	-1%	5.9µM*	18%	-23	4%
SMILES	Sm TGR inh	SARS PLP yeast	Pf growth 96h	HCV inhibitor	HCMV inh	Pf growth 48h
CC(C)(C)NC(=O)C(c1c[nH]c2ccccc12)N(C(=O)Cn1nnc(-c2ccc(Cl)cc2)n1)c1ccccc1F (stereo unspecified)	-10%	11%	30%	10µM*	?	?
C=C(C)c1cccc(C(C)(C)NC(=O)NC2CC(C)(C)NC(C)(C)C2)c1	/	0%	15%	-28%	-27	?
NC(N)=N/N=C/c1c(Cl)cccc1Cl	6%	0%	3.7µM*!	-25%	-73*!	13µM*
Nc1ccc(O)c2c1C(=O)c1ccccc1C2=O	-6%	-33%	127%	5µM*	-34	101%
CC(C)NC(=O)C1(C)CSCC(=O)N1C1CC1 (stereo unspecified)	/	/	/	/	67	/
CCCc1c(C(=O)N/N=C/c2cccc3ccccc23)nnn1-c1nonc1N	3%	1%	?	?	0	-25%
CCOc1ccc(CNC(=O)c2ccc(Sc3ccc(C)cc3)c(NC(C)=O)c2)cc1OC	6%	-3%	12µM*	?	-25	14%
Cc1ccc(C(=O)N/N=C\c2ccc(-c3ccc([N+](=O)[O-])cc3)o2)cn1	0%	-2%	6%	-15%	17	?
COc1cc(OC)c(C(=O)Nc2cccc(C(C)=O)c2)cc1OC	-15%	-7%	2%	-9%	158	/
[O-][n+]1cccc(CO)c1	/	/	9%	/	/	6%
O=[N+]([O-])c1cccn2cc(-c3ccc(Br)cc3)nc12	-4%	-3%	4.7µM*	?	-62*	?
CC(C)(C)c1ccc(C(=O)NCCOc2ccccc2F)cc1	4%	-1%	?	-3%	-69*	39%
CCOc1ccc(NC(=O)CSc2nccn2C2CCCC2)cc1	6%	/	/	/	28	/
CCC(CCC(=O)Nc1nncs1)C(=O)O (stereo unspecified)	1%	-7%	24%	/	/	/
COc1ccc(OC)c(S(=O)(=O)Oc2ccc(N)c3ccccc23)c1	/	/	/	?	-16	/
